Results on 62 molecules are retold here after PubChem BioAssay AID1376 (SRMLSC, 2008).

Each structure is given as a SMILES string. Screen size: about 220,000 compounds; about 530 (0.24%) were called active. For the sample, actives were picked, then their nearest neighbours and some compounds at random. Potency and affinity values are given separately. A number with no mark means an inactive call. No stated cut-off is given here; in the data, active means inhibition above about 13%; inconclusive means no clear call, values can overlap the other calls; inactive means below that.

In the experiment the target is Bifunctional protein GlmU (Mycobacterium tuberculosis (strain ATCC 25618 / H37Rv)) (UniProt P9WMN3). The experiment in a line: inhibition of mycobacterial GlmU enzyme – biochemical, glucosamine-1-phosphate acetyltransferase (AID 1376).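 Further: 0% = complete reaction with vehicle and 100% = reaction without substrate.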 The following applies: M. tuberculosis GlmU acetyltransferase enzyme assay; stronger effect = higher value;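 tested at 30 µM in the primary screen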.
Chain of Bifunctional protein GlmU (Mycobacterium tuberculosis (strain ATCC 25618 / H37Rv)) (P9WMN3 whole entry, looked up): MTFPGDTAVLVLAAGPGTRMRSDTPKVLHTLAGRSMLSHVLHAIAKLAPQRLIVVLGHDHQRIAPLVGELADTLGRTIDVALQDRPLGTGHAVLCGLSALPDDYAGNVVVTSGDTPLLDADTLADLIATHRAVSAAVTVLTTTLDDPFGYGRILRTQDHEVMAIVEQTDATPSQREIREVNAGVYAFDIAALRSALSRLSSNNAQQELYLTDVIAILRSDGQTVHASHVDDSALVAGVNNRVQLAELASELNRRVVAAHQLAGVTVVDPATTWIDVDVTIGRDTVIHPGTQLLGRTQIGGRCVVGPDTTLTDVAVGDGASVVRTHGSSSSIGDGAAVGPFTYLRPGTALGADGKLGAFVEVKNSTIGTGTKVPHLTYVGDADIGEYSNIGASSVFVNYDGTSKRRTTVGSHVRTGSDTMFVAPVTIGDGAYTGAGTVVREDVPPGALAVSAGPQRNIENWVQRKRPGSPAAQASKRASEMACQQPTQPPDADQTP
On to `Cc1cc2nc(-c3ccc(SCc4ccc(C#N)cc4)nc3)[nH]c2cc1C`, for which the inhibition (commonly the change of the read-out against control, counted positive when it falls) was 0.22%.

Turning to `O=C(O)c1ccccc1C(=O)Nc1ccc(Oc2ccccc2)cc1`, the inhibition was 0.7%.

On to `CCOC(=O)c1c(C2CC2)csc1NC(=O)COC(=O)c1cnc(Cl)c(Cl)c1`, for which the inhibition is 4.42%.

Take `O=C(CNc1cccc(C(F)(F)F)c1)N/N=C/c1cn(-c2ccccc2)nc1-c1ccccc1`: the inhibition is -4.25%.

Regarding `CC1=NN(c2ccccc2)C(=O)/C1=C/c1c(O)[nH]c(=S)[nH]c1=O`, the inhibition was -4.55%.

Take `CSc1nccc(-c2c(-c3ccc(Cl)cc3)noc2C)n1`: the inhibition was 2.51%.

Regarding `Cc1ccc(-n2ncc3c(=O)[nH]c(SC(C)C)nc32)cc1`, the inhibition was -6.03%.

For the molecule `Cn1c(SCc2ccccc2)nnc1-c1cnccn1`, the inhibition is -1.68%.

With `CC(=O)Nc1ccc(S(=O)(=O)N2CCN(c3ccccn3)CC2)cc1`, the inhibition is 14% (active).

On to `CCOC(=O)C1=C(C)N=C2SC(C)C(=O)N2C1c1ccc(OC(C)=O)c(OC)c1` (configuration not stated), for which the inhibition was 5.74%.

As for `Cc1ccccc1NC(=O)CN1C(=O)S/C(=C\c2ccc(-c3cc(C(=O)O)ccc3C)o2)C1=O`, the inhibition was 19.2%.

As to `O=C(O)c1cc(-c2ccc(/C=C3/SC(=S)N(Cc4ccccc4)C3=O)o2)ccc1Cl`, the inhibition was 17%.

In the case of `CSCC[C@H](NC(=O)OC(C)(C)C)C(=O)N/N=C/c1ccc2nccnc2c1`, the inhibition is -6.4%.

Turning to `CCCCOc1nc2ccccc2nc1C(C#N)S(=O)(=O)c1ccccc1` (configuration not stated), the inhibition is 3.84%.

For the molecule `O=C1CCC/C(=N\NC(=O)c2ccc(CSc3cccc4cccnc34)cc2)C1`, the inhibition was 4.6%.

For the molecule `COc1cc2nc(C3CCC3)n(NC(=O)C3CCC(OC)CC3)c(=O)c2cc1OC` (configuration not stated), the inhibition is 0.09%.

`O=C(O)c1cc(N=Nc2c(O)ccc3ccccc23)cc(C(=O)O)c1`: the inhibition is 25.6% (active).

`Cc1c(-c2ccco2)[n+](=O)c2c(n1[O-])CCC2`: the inhibition was 14.9% (active).

Turning to `CC(=O)CSc1ccc(-c2nc3cc(C)c(C)cc3[nH]2)cn1`, the inhibition was 8.32%.

For the molecule `CCn1c(NC(=O)c2ccc(COc3ccc(C)cc3[N+](=O)[O-])o2)nc2ccccc21`, the inhibition is 15.2% (active).

As for `COc1ccc(NCC(=O)Nc2ccccc2C#N)cc1Cl`, the inhibition is 16.5% (active).

Regarding `NS(=O)(=O)c1cccc(NC(=O)CN2CCc3ccccc32)c1`, the inhibition is -0.92%.

Consider `Cc1c(Nc2cc(N3CCOCC3)c3nonc3c2[N+](=O)[O-])c(=O)n(-c2ccccc2)n1C`, for which the inhibition was -3.88%.

Turning to `CCOC(=O)c1cnc2c(c(C)nn2C)c1Oc1ccccc1F`, the inhibition is 3.91%.

For `Cc1ccc(C(=O)Nc2ccc(O)cc2C(=O)O)cc1C`, the inhibition was 1.76%.

Take `O=C1CCCC(O)=C1N=Nc1ccc2c(c1)OCO2`: the inhibition is 1.81%.

Take `COc1cccc(C(=O)O/N=C(\N)c2ccc([N+](=O)[O-])cc2)c1`: the inhibition was -5.75%.

For the molecule `O=C1NC(=S)S/C1=C\c1ccc(SCc2ccccc2)o1`, the inhibition was 68.3% (active).

In the case of `O=C(O)C(c1ccccc1)C1(O)CCCC1` (configuration not stated), the inhibition is 13.3% (active).

Take `O=c1cc2oc3cc(O)c(O)cc3c(-c3ccccc3O)c-2cc1O`: the inhibition was 15.4% (active).

Turning to `COc1ccc2c(c1)CCc1c(C(=O)N3CCOCC3)noc1-2`, the inhibition was 13.8% (active).

Turning to `O=C(O)C1Nc2c(O)cc(Cl)c([N+](=O)[O-])c2C2C=CCC12` (configuration not stated), the inhibition was 65% (active).

`CC(=O)c1ccc2c(c1)C1C(Cl)C(Sc3ccccc3[N+](=O)[O-])CC1C(C(=O)O)N2` (configuration not stated): the inhibition was 13.1% (active).

With `COc1cc(/C=N/n2c(-c3n[nH]c4c3CCC4)n[nH]c2=S)cc(OC)c1O`, the inhibition was 0.14%.

For the molecule `N#C/C(=C\c1ccco1)c1nc2ccccc2s1`, the inhibition was 7.35%.

Turning to `O=C1CN(c2ccc(Cl)cc2)C(=O)CN1NC(=S)Nc1ccc(Cl)cc1`, the inhibition is -0.02%.

For `O=C(NC(=S)NNC(=O)c1ccccc1F)c1cccnc1`, the inhibition was 3.92%.

Take `CCS(=O)(=O)N1CCC(C(=O)N2CCN(Cc3ccccc3)CC2)CC1`: the inhibition is -4.26%.

Turning to `COc1ccc(-n2c(SCC(=O)NCCCN3CCCC3=O)nnc2C(C)N2CCCCC2)cc1` (configuration not stated), the inhibition was -0.73%.

With `CC(C)CN(C(=O)CSc1nnc2c(Cl)cc(C(F)(F)F)cn12)C1CCS(=O)(=O)C1` (configuration not stated), the inhibition is 52.2%.

Consider `Cc1ccc(C)c(NC(=S)NNC(=O)c2csc3c2CCCC3)c1`, for which the inhibition is -4.85%.

In the case of `COc1cc(NC(=O)CCCSc2nc(-c3ccco3)cc(C(F)(F)F)n2)cc(OC)c1OC`, the inhibition is -3.07%.

On to `COC(=O)/C(C(C)=O)=C(/C=C/C=C/N(C)C)N(C)C`, for which the inhibition was 6.24%.

For the molecule `CCc1ccccc1NC(=O)c1ccc(CN2CCC(Cc3ccccc3)CC2)cc1`, the inhibition was 3.49%.

For `O=C(NCc1n[nH]c(=S)n1-c1ccc(F)cc1)c1ccco1`, the inhibition is 3.33%.

Take `O=C(Nc1cc2c(ccc3ccccc32)oc1=O)C1CCCCC1`: the inhibition was 0.95%.

Regarding `CCOC(=O)c1cc(-c2ccc(/C=C3/C(=O)NC(=O)C(C#N)=C3C)o2)ccc1Cl`, the inhibition was -3.05%.

As for `COc1ccc(/C=C2/C(=N)N3C(=NC2=O)Sc2cc(S(C)(=O)=O)ccc23)cc1OC`, the inhibition is 3.31%.

`COc1cc(/C=N/n2c(-c3n[nH]c4c3CCC4)n[nH]c2=S)ccc1O`: the inhibition was 1.56%.

As for `O=C(O)CCCN1C(=O)c2ccc(C(=O)c3cccc([N+](=O)[O-])c3)cc2C1=O`, the inhibition was 2.64%.

Regarding `NNC(=O)COc1ccc(-c2n[nH]c(C(F)(F)F)c2-c2ccc(Br)cc2)c(O)c1`, the inhibition is -2.65%.

For `Cc1cccc(NC(=O)c2ccc(COc3ccc4ccccc4c3)o2)n1`, the inhibition is -0.95%.

Turning to `O=C(Nc1cccc(C(=O)N2CCOCC2)c1)c1cccnc1`, the inhibition is 2.11%.

`O=C(NCc1n[nH]c(=S)n1-c1cccc(C(F)(F)F)c1)c1ccc(S(=O)(=O)N2CCCC2)cc1`: the inhibition was -1.04%.

`CCCC(c1nnnn1CC(=O)OCC)N(Cc1cc2ccc(C)cc2[nH]c1=O)C1CCCC1` (configuration not stated): the inhibition is 7.33%.

In the case of `O=C(O)c1cccc(NC(CNS(=O)(=O)c2ccc(Cl)cc2)c2ccccc2)c1` (configuration not stated), the inhibition was 3.6%.

Regarding `CCc1sc(-c2ccccc2)nc1C(=O)OC`, the inhibition was -3.08%.

In the case of `CCOc1ccccc1-c1c2cc(O)c(=O)cc-2oc2cc(O)c(O)cc12`, the inhibition was -3.1%.

Take `Cc1ccc(CN2C(=O)N/C(=C/c3ccc(-c4ccc(C(=O)O)cc4)o3)C2=O)cc1`: the inhibition was 4.7%.

For `Cc1coc(NC(=O)CSc2nc(-c3ccc(Cl)cc3)cc(C(F)(F)F)c2C#N)n1`, the inhibition is 3.77%.

With `COc1ccc2nc(C)cc(SCC(=O)OC(C)C)c2c1`, the inhibition was -3.07%.

Regarding `Fc1ccc(N2CCN(c3ncnc4nc[nH]c34)CC2)cc1`, the inhibition is 4.66%.
